Consider 20 molecules from PubChem BioAssay (NCATS).

Test [1] has as its target Glutathione peroxidase 1 (Homo sapiens) (UniProt P07203). Description: Primary qHTS Assay for Inhibitors of Recombinant Selenoprotein Glutathione Peroxidase 1 (GPX1) (AID 1845191). Also: nearly all actives have a fitted effect of over 65% in size. Also: potency is read from the fitted curve at half-maximal effect. As to activity, negative = inhibition: % is scaled to controls: 0 for no effect and ±100 for the full control effect. The procedure, abridged: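 GR-coupled assay: compounds preincubated 30 min at room temperature with GPX1, then reaction started with CHP; final 10 nM GPX1, 1 mM GSH, 0.5 mM CHP, 0.5 mM NADPH, 100 nM GR, 0.01% BSA, pH 7.5 Tris buffer. NADPH fluorescence (340/450 nm) read at 0 and 15 min.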
In general terms: Quantitative high-throughput screening tests each substance at several concentrations.

Test [2] has as its target Phospholipid hydroperoxide glutathione peroxidase GPX4 (Homo sapiens) (UniProt P36969). As to the kind of experiment: Primary qHTS Assay for Inhibitors of Recombinant Selenoprotein Glutathione Peroxidase 4 (GPX4) (AID 1845192). Also: nearly all actives have a fitted effect of over 65% in size. As to activity change, negative = inhibition: series mostly up to about 50 µM; % is scaled to controls: 0 for no effect and ±100 for the full control effect. The gist of the method: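 GR-coupled assay: recombinant GPX4 preincubated 30 min with compound at room temperature; final 200 nM GPX4, 1 mM GSH, 0.5 mM cumene hydroperoxide, 0.5 mM NADPH, 100 nM GR, 0.01% BSA, pH 7.5 Tris. NADPH fluorescence (340/450 nm) read at 0 and 15 min.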

The target in test [3] is Luciferin 4-monooxygenase (Photinus pyralis) (UniProt P08659). Description: Primary firefly luciferase (FLuc) qHTS assay for identification of artifact compounds. (AID 1845220). Also: nearly all actives have a fitted effect of over 60% in size.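 As to activity change, negative = inhibition: series mostly up to about 54 µM; plate controls were DMSO vehicle for no effect and no enzyme for full effect.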 The procedure, abridged: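 Titrated compounds were incubated 15 min at RT, protected from light, with luciferin and ATP at 10 uM; reaction started with 10 nM FLuc, luminescence imaged at 5 min, and concentration-response fitted by Hill equation.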

Test [4] can be described thus: Primary fluorescence-based thiol-reactive (MSTI) qHTS assay for identification of artifact compounds. (AID 1845221). Also: nearly all actives have a fitted effect of over 65% in size. Also: potency is read from the fitted curve at half-maximal effect.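 As to activity change, negative = thiol reactive: series mostly up to about 54 µM; thiol-reactive compounds lower the probe fluorescence signal.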 The procedure, abridged: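 In PBS pH 7.4 with 2% DMSO, each compound met 4 uM MSTI for one hour at ambient temperature, shielded from light, before fluorescence detection.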
Test [5] concerns Nanoluciferase (engineered Oplophorus gracilirostris luciferase). As to the kind of experiment: Primary Nanoluciferase (NLuc) qHTS assay for identification of artifact compounds. (AID 1845222).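 Also: NLuc secreted into diluted conditioned medium of S16 cells; series mostly up to about 54 µM; 0% = DMSO and -100% = no enzyme.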 The gist of the method:
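qHTS format, against NLuc in S16 cell-conditioned medium. Nano-Glo substrate 1:100 was added after 15 min at room temperature. Luminescence was taken after a further 5 min.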

Values without a mark were called inactive. Records with an inconclusive call do not appear. Activity calls are given as the source filed them. Calls follow the shape of the dose curve; as a rule, active = well fitted curve in the direction sought with a large enough effect; inconclusive = small, poorly fitted or top-dose-only effect, or another doubt; inactive = no such curve, though single readings can be large; an effect the other way counts as inactive or inconclusive.

Sequence of Phospholipid hydroperoxide glutathione peroxidase GPX4 (Homo sapiens) (P36969 whole entry, looked up): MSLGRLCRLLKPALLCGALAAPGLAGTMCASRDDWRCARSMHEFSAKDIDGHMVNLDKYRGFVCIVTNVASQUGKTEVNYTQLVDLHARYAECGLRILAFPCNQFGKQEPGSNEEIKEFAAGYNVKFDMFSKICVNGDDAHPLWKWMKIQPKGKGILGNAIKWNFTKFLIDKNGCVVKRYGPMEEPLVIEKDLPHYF
Sequence of Glutathione peroxidase 1 (Homo sapiens) (P07203 whole entry, looked up): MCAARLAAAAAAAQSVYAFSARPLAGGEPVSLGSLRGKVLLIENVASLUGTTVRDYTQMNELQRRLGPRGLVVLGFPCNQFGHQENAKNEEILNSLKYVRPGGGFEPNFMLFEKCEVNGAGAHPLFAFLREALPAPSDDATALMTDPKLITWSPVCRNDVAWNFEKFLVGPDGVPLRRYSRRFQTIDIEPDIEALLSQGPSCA

With `COc1cc(N2CCC(O)CC2)ccc1Nc1nc(Nc2ccccc2S(=O)(=O)C(C)C)c2[nH]cnc2n1`, the Potency result in test [1], in test [2], in test [3] and in test [5] was “inactive” each time. Besides, the Potency in test [4] is 1.68 µM (active).

As for `C/C(=C/C=C\C=C\Cc1cnco1)[C@@H](O)C(C)(C)C(N)=O`, the Potency result in test [1], in test [2], in test [3], in test [4] and in test [5] was “inactive” throughout.

Regarding `O=C(c1ccc(OC(F)F)c(C#Cc2ccccn2)c1)N1Cc2cccnc2C1`, the Potency entry in test [1], in test [2], in test [3], in test [4] and in test [5] was “inactive” each time.

For the molecule `Cc1cc(F)c(C(=O)Nc2cccc(-c3nncn3C(C)C)n2)cc1-n1cnc(C2CC2)c1`, the Potency result in test [1], in test [2], in test [3], in test [4] and in test [5] was “inactive” in each case.

Turning to `CC(=O)OC1CC2(C)C(CCC(C)C23Cc2c(O)cc(CO)c(C=O)c2O3)C(C)(C)C1O` (stereo not given), the Potency entry in test [1], in test [2], in test [3], in test [4] and in test [5] was “inactive” in each case.

For `COc1ccncc1C(=O)NC(=O)Nc1ccc(-c2ccccc2)c(C(F)(F)F)c1`, the Potency entry in test [1], in test [2], in test [3], in test [4] and in test [5] was “inactive” throughout.

Take `O=C(N[C@@H]1CCCc2c1cnn2-c1ccc(F)cc1F)c1ccccn1`: the Potency entry in test [1], in test [2], in test [3], in test [4] and in test [5] was “inactive” throughout.

For the molecule `CC(=O)O[C@@H]1CC[C@@]2(C)[C@H](CC[C@@H]3[C@@H]2C[C@H](OC(C)=O)[C@]2(C)[C@@H](C(C)=O)CC[C@@H]32)C1`, the Potency result in test [1], in test [2], in test [3], in test [4] and in test [5] was “inactive” throughout.

For the molecule `CC(C)=CCC/C(C)=C/COCC1OC(n2ccc(=O)[nH]c2=O)C(O)C1O` (stereo not given), the Potency result in test [1], in test [2], in test [3], in test [4] and in test [5] was “inactive” in each case.

As to `COc1ccc(C#Cc2ccc(C(=O)N3CCC[C@@H](CO)C3)cc2)cc1`, the Potency entry in test [1], in test [2], in test [3], in test [4] and in test [5] was “inactive” each time.

As for `CC(=O)C=C=C1C(C)(C)CC(O)CC1(C)O[C@@H]1O[C@H](CO[C@H]2OC[C@](O)(CO)[C@H]2O)[C@@H](O)[C@H](O)[C@H]1O` (stereo not given in full), the Potency result in test [1], in test [2], in test [3] and in test [5] was “inactive” each time. Further, in test [4], the Potency is 5.19 µM (active).

With `CC1=C2C[C@@]3(C)C(CCC[C@@H]3C)C(O)C2OC1=O` (stereo not given in full), the Potency result in test [1], in test [2], in test [3], in test [4] and in test [5] was “inactive” in each case.

As to `Cc1csc(N(C(=O)CSc2ccc(-c3ccccc3)nn2)C2CC2)n1`, in test [1], the Potency is 20.2 µM (active). The Potency entry in test [2], in test [3], in test [4] and in test [5] was “inactive” throughout.

`CC(=O)O[C@H]1[C@H](O)C[C@@]2(C)C(CC[C@]3(C)C2CC=C2C4CC(C)(C)CC[C@]4(C(=O)O)CC[C@]23C)C1(C)C` (stereo not given in full): the Potency result in test [1], in test [2], in test [3], in test [4] and in test [5] was “inactive” in each case.

For `CC(C)NC(=O)N1CC[C@H](N=C2Nc3cc(F)ccc3N(CC(F)F)c3ccc(Cl)cc32)C1`, the Potency result in test [1] and in test [2] was “inactive” in each case. The activity change, negative = inhibition in test [3] is 1.25% [at 11.6 µM]. The activity change, negative = thiol reactive in test [4] was 70.3% [at 11.5 µM]. In addition, the activity, negative = inhibition in test [5] is 1.94% [at 11.6 µM].

Regarding `C=C1C(=O)OC2/C=C(\C)CC3C=C(CC/C=C(\C)CCC12)C(=O)O3` (stereo not given), the Potency entry in test [1], in test [2], in test [3], in test [4] and in test [5] was “inactive” each time.

With `CCCOc1ccc(S(=O)(=O)N2CCN(CCO)CC2)cc1-c1nc2c(CCC)cn(CC)c2c(=O)[nH]1`, the Potency entry in test [1], in test [2], in test [3], in test [4] and in test [5] was “inactive” in each case.

Regarding `COc1ccc(Cl)c(Nc2ncnc3cc(OCC4CCN(C)CC4)c(OC)cc23)c1`, the Potency result in test [1], in test [2], in test [3], in test [4] and in test [5] was “inactive” throughout.

As for `C/C=C(\C)C(=O)OC1C(C)C2(O)C(C=C(CO)CC3(O)C(=O)C(C)=CC32)C2C(C)(C)C12OC(C)=O` (stereo not given), the Potency result in test [1], in test [2], in test [3], in test [4] and in test [5] was “inactive” each time.

On to `Cc1nc(NC(=O)N2CCC[C@H]2C(N)=O)sc1-c1ccnc(C(C)(C)C(F)(F)F)c1`, for which the Potency result in test [1], in test [2], in test [3], in test [4] and in test [5] was “inactive” throughout.
